According to PubChem BioAssay (NCATS):
Where “and” joins values, the source holds several entries; their conditions need not be identical. Identical values can stand only once. Results filed as inconclusive are left out. Calls of active or inactive are those of the source. Unless noted, calls come from the whole dose curve.

Experiments:
[1] = qHTS assay for small molecule antagonists of peroxisome proliferator-activated receptor delta signaling (AID 588535; active = well fitted inhibition curve with a large enough effect in the signal ratio, with a control signal flat, not every such curve was filed as active; the % refers to the signal ratio;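 for max response: cells co-treated with a PPAR-delta agonist as stimulator during compound exposure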); details: HEK293T PPARd-UAS-bla, beta-lactamase FRET ratio, 18 h; 460 nm channel
Outline: (§1)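 Antagonist-mode beta-lactamase reporter (GeneBLAzer PPAR-delta-UAS-bla) in HEK293T cells, 2% charcoal/dextran FBS, 4000 cells/well. Compound titrations, 18 h at 37 C; CCF4 ratio read, IC50 and efficacy from Hill fits.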

[2] = target: Peroxisome proliferator-activated receptor delta (Homo sapiens) (UniProt Q03181); experiment: as above; details: HEK293T PPARd-UAS-bla, beta-lactamase FRET ratio, 18 h; series mostly up to 76.7 µM
Outline: as §1

[3] = target: Peroxisome proliferator-activated receptor gamma (Homo sapiens) (UniProt P37231); experiment: qHTS assay for small molecule agonists of peroxisome proliferator-activated receptor gamma signaling (AID 588536; active = well fitted curve in the direction sought with a large enough effect in the signal ratio, with a control signal flat, not every such curve was filed as active; the % refers to the signal ratio;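 note: 0% = DMSO basal wells and 100% = rosiglitazone at 2 µM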); details: HEK293 PPARg-UAS-bla, beta-lactamase ratio, 16 h, percent of rosiglitazone response, DMSO as zero; series mostly up to 76.7 µM
Peroxisome proliferator-activated receptor gamma (Homo sapiens), sequence (P37231 whole entry, looked up): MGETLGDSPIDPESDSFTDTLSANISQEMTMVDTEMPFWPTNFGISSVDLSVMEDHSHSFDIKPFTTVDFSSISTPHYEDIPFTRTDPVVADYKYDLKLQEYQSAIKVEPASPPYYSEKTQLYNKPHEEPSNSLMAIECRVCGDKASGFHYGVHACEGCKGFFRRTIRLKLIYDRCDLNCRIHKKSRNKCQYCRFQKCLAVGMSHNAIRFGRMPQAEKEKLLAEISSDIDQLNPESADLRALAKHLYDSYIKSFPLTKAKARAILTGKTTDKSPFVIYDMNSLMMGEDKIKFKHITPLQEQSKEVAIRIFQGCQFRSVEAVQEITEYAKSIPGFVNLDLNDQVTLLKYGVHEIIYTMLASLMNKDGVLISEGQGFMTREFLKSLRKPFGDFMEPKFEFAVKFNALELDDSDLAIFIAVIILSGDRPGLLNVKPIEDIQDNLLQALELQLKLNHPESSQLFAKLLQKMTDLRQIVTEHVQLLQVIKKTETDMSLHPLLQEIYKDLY
Outline: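 GeneBLAzer PPAR-gamma-UAS-bla HEK293 cells in 1% charcoal/dextran-treated FBS medium were treated 16 h at 37 C with compounds. Beta-lactamase activity was read by CCF4 ratio (460/530 nm). Response was normalized to 2 uM rosiglitazone (100%) and DMSO, then Hill-fitted for EC50 and efficacy.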

[4] = target: Peroxisome proliferator-activated receptor gamma (Homo sapiens) (UniProt P37231); experiment: qHTS assay for small molecule antagonists of peroxisome proliferator-activated receptor gamma signaling (AID 588537; active = well fitted inhibition curve with a large enough effect in the signal ratio, with a control signal flat, not every such curve was filed as active; the % refers to the signal ratio;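 note: reporter cells co-stimulated with 50 nM rosiglitazone agonist during compound treatment; % of control where 0% means no effect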); details: HEK293 PPARg-UAS-bla, beta-lactamase ratio, antagonist mode; series mostly up to 76.8 µM
Outline: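 PPARγ-UAS-bla HEK293 cells (3000/well) in 1% charcoal/dextran-stripped FBS are treated with compound, then stimulated with 50 nM rosiglitazone for 16 h at 37 °C. Read-out is CCF4 β-lactamase fluorescence after 2 h at RT. IC50 comes from Hill fits normalised to rosiglitazone and DMSO.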

[5] = target: Vitamin D3 receptor (Homo sapiens) (UniProt P11473); experiment: qHTS assay for small molecule antagonists of vitamin D receptor signaling (AID 588541); details: HEK293T VDR-UAS-bla, beta-lactamase ratio, antagonist mode; series mostly up to 76.7 µM;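 note: receptor activated by calcitriol during compound treatment; % is set by controls: 0 for no effect and ±100 for the full control effect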
Vitamin D3 receptor (Homo sapiens), sequence (P11473 whole entry, looked up): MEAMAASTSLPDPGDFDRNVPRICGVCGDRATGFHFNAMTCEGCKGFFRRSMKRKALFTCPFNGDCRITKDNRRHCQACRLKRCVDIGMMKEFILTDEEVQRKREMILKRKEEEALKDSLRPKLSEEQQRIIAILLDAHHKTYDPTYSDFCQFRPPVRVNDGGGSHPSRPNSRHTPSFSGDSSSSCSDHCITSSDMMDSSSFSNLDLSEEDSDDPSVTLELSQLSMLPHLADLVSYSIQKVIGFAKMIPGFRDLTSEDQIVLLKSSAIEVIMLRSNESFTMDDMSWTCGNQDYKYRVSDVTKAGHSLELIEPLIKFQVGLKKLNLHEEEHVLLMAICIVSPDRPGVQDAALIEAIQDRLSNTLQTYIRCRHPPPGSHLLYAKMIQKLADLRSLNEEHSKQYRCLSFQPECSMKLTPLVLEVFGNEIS
Outline: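 VDR-UAS-bla HEK293T cells in 2% charcoal-stripped FBS were stimulated with 1-alpha,25-dihydroxyvitamin D3 (3 nM final) plus compound for 16 h at 37 C. The beta-lactamase CCF4 readout was normalized to 50 nM agonist and DMSO, and Hill fits gave IC50.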

[6] = target: Vitamin D3 receptor (Homo sapiens) (UniProt P11473); experiment: qHTS assay for small molecule agonists of vitamin D receptor signaling (AID 588543); details: HEK293T VDR-UAS-bla, beta-lactamase ratio, 16 h; series mostly up to 76.8 µM;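 note: 0% = DMSO basal and 100% = reference agonist control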
Outline: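 Measured: β-lactamase reporter activity (CCF4, 405 nm excitation, 460/530 nm emission) in HEK293T VDR-UAS-bla cells after 16 h compound exposure at 37 °C. Normalization against 50 nM 1α,25-dihydroxyvitamin D3 and DMSO; Hill-fit EC50.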

[7] = qHTS assay for small molecule agonists of retinoid X receptor alpha signaling (AID 588544); details: HEK293T RXRa-UAS-bla, beta-lactamase reporter, 18 h; 530 nm emission;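 for activation: 0% = DMSO basal wells and 100% = reference agonist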
[8] = target: Retinoic acid receptor RXR-alpha (Homo sapiens) (UniProt P19793); experiment: as above; details: HEK293T RXRa-UAS-bla, beta-lactamase reporter, 18 h; series mostly up to 76.7 µM
Retinoic acid receptor RXR-alpha (Homo sapiens), sequence (P19793 whole entry, looked up): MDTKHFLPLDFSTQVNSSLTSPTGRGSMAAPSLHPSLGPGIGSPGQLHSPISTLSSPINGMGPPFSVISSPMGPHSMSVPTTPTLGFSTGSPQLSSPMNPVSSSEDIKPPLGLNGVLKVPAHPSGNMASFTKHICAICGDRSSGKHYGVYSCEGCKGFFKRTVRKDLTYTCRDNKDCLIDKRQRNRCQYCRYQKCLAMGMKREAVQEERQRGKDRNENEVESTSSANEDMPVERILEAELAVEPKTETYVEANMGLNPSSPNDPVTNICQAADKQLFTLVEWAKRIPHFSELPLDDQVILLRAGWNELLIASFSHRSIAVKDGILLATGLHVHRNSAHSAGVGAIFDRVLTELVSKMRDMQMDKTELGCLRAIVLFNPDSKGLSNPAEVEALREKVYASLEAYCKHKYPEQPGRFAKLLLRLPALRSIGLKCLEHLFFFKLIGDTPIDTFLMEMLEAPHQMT

[9] = target: Thyroid hormone receptor beta (Homo sapiens) (UniProt P10828); experiment: qHTS assay for small molecule agonists of thyroid hormone receptor beta signaling (AID 588545); details: TR-UAS-bla GripTite HEK 293, beta-lactamase ratio, agonist mode, 18 h, percent of T3 response, DMSO as zero; series mostly up to 76.7 µM
Thyroid hormone receptor beta (Homo sapiens), sequence (P10828 whole entry, looked up): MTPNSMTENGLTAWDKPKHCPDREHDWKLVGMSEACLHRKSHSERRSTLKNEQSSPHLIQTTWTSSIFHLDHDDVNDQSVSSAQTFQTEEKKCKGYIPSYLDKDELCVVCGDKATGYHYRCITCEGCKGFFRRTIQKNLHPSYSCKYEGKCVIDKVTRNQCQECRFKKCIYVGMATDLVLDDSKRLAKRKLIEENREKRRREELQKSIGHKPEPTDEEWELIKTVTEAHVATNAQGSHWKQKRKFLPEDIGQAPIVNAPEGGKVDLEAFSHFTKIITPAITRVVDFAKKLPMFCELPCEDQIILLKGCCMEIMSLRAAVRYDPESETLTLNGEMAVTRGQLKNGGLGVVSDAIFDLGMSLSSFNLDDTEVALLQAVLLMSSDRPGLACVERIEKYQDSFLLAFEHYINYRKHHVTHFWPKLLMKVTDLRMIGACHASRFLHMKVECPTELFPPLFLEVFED
Outline: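 HEK 293 TR-UAS-bla; agonist mode; 18 hrs, 37 C; CCF4, ex 405/em 460 and 530 nm; norm. T3 10 nM = 100%, DMSO = 0%; Hill fit → EC50, efficacy.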

[10] = qHTS assay for small molecule antagonists of retinoid X receptor alpha signaling (AID 588546; active = well fitted inhibition curve with a large enough effect in the signal ratio, with a control signal flat, not every such curve was filed as active; the % refers to the signal ratio; note: potency is the fitted concentration of half-maximal effect); details: HEK293T RXRa-UAS-bla, beta-lactamase ratio, antagonist mode; measured here: W530 green channel, cytotoxicity proxy
Outline: (§2)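 Beta-lactamase reporter inhibition, read as CCF4 fluorescence ratio (ex 405, em 460/530 nm) after 2 h at RT. HEK293T UAS-bla cells, 2500/well, were stimulated with 9-cis-RA at 500 or 100 nM final alongside test compound for 18 h at 37 C.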

[11] = target: Retinoic acid receptor RXR-alpha (Homo sapiens) (UniProt P19793); experiment: as above; details: HEK293T RXRa-UAS-bla, beta-lactamase ratio, antagonist mode
Outline: as §2

[12] = target: Thyroid hormone receptor beta (Homo sapiens) (UniProt P10828); experiment: qHTS assay for small molecule antagonists of thyroid hormone receptor beta signaling (AID 588547; active = well fitted inhibition curve with a large enough effect in the signal ratio, with a control signal flat, not every such curve was filed as active; the % refers to the signal ratio;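 note: cells stimulated with 0.4 nM T3 agonist during compound exposure; % is set by controls: 0 for no effect and ±100 for the full control effect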); details: TR-UAS-bla HEK293, beta-lactamase ratio, antagonist mode, 18 h
Outline: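 TR-UAS-bla GripTite HEK293 cells in 2% charcoal/dextran FBS medium; compounds 0.59 nM to 92 uM with T3 at 0.4nM final, 18 h at 37 C. Beta-lactamase read by CCF4 fluorescence (460/530 nm); Hill fits gave IC50 and efficacy.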

[13] = target: Voltage-gated inwardly rectifying potassium channel KCNH2 (Homo sapiens) (UniProt Q12809); experiment: qHTS Assay for Small Molecule Inhibitors of the Human hERG Channel Activity (AID 588834; active = well fitted curve in the direction sought with a large enough effect; an effect the other way counts as inactive or inconclusive;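 note: top concentration of the series differs between compounds; % is set by controls: 0 for no effect and ±100 for the full control effect; lower thallium flux fluorescence means stronger hERG block; nearly all actives have a fitted effect of over 50% in size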); details: U2OS BacMam hERG, FluxOR thallium flux fluorescence; series mostly up to 46.1 µM
Voltage-gated inwardly rectifying potassium channel KCNH2 (Homo sapiens), sequence (Q12809 whole entry, looked up): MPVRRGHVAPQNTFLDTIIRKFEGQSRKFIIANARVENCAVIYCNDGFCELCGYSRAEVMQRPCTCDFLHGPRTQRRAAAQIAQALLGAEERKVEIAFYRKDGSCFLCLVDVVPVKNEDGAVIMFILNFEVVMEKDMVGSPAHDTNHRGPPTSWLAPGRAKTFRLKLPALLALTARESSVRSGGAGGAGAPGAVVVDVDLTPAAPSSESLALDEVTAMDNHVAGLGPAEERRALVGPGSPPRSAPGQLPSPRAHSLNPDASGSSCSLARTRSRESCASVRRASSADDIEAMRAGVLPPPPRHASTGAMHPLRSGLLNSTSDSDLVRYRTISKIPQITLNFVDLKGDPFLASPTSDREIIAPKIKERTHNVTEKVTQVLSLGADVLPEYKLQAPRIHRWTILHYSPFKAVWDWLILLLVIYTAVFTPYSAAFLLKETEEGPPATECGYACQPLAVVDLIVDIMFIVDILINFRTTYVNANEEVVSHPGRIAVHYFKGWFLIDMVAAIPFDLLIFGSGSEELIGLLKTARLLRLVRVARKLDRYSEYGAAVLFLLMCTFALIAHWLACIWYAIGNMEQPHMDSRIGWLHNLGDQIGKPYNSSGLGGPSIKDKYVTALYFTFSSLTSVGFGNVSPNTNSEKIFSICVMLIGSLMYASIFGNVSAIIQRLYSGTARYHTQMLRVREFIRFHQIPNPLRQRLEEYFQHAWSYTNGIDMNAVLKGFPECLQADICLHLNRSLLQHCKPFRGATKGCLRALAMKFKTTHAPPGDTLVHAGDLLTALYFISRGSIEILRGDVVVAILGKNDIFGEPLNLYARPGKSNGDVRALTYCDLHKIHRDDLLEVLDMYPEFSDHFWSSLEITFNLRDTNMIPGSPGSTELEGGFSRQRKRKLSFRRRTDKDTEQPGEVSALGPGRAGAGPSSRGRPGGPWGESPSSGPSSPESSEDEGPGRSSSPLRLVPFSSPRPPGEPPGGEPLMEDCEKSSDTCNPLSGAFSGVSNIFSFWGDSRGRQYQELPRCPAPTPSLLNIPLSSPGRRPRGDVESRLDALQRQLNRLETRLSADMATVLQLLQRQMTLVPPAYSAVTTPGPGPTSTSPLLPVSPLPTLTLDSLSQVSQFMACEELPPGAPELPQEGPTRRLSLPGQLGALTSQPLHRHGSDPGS
Outline: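 Blockade is seen as reduced FluxOR thallium-flux fluorescence in U2OS cells expressing hERG from a BacMam construct, in Opti-MEM with 2% FCS. Concentration-response data fitted to the Hill equation for AC50.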

[14] = target: Luciferin 4-monooxygenase (Photinus pyralis) (UniProt P08659); experiment: Biochemical firefly luciferase enzyme assay for NPC (AID 624030; active = well fitted curve in the direction sought with a large enough effect; an effect the other way counts as inactive or inconclusive; note: nearly all actives have a fitted effect of over 70% in size; note: potency is the fitted concentration of half-maximal effect); details: purified P. pyralis luciferase, luminescence, 5 min; series mostly up to 58.6 µM
Luciferin 4-monooxygenase (Photinus pyralis), sequence (P08659 whole entry, looked up): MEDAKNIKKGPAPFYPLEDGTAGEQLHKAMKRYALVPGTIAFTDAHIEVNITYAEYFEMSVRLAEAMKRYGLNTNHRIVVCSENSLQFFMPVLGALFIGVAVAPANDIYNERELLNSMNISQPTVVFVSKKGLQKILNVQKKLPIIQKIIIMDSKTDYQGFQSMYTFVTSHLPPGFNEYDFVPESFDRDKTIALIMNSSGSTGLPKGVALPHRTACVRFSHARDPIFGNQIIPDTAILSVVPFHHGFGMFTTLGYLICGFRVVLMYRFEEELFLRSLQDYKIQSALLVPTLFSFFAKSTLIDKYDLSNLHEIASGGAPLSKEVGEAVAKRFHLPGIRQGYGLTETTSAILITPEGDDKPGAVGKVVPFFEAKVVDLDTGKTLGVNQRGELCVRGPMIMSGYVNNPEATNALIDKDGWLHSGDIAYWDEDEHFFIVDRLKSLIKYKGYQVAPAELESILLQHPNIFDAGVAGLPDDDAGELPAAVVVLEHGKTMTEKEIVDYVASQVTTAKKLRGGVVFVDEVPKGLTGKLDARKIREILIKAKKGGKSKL
Outline: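 Purified P. pyralis luciferase at 10 nM in 50 mM Tris Acetate (final), luminescence read within 5 minutes of enzyme addition to compounds. Activity normalised to PTC124 versus DMSO; concentration-response curves classed by r2, magnitude and activity.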

[15] = S16 Schwann cell viability assay (CellTiter-Glo assay) (AID 624031; active = well fitted curve in the direction sought with a large enough effect; an effect the other way counts as inactive or inconclusive;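 note: native untransfected S16 rat Schwann cells; cellular ATP luminescence as a viability measure; plate controls were DMSO-treated cells for no effect and cell-free wells for full effect; nearly all actives have a fitted effect of over 70% in size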); details: S16 rat Schwann cells viability, 24 h; series mostly up to 57.5 µM
Outline: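 Parental S16 cells, 24 h compound, 37 °C. ATP-luminescence viability; DMSO = 0% activity, empty wells as reference; curves classified by fit quality and efficacy.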

[16] = target: Bile acid receptor (Homo sapiens) (UniProt Q96RI1); experiment: qHTS assay for small molecule antagonists of farnesoid X receptor signaling (AID 588526); details: HEK293T FXR-UAS-bla, beta-lactamase ratio, antagonist mode; series mostly up to 76.7 µM; note: % is set by controls: 0 for no effect and ±100 for the full control effect
Bile acid receptor (Homo sapiens), sequence (Q96RI1 whole entry, looked up): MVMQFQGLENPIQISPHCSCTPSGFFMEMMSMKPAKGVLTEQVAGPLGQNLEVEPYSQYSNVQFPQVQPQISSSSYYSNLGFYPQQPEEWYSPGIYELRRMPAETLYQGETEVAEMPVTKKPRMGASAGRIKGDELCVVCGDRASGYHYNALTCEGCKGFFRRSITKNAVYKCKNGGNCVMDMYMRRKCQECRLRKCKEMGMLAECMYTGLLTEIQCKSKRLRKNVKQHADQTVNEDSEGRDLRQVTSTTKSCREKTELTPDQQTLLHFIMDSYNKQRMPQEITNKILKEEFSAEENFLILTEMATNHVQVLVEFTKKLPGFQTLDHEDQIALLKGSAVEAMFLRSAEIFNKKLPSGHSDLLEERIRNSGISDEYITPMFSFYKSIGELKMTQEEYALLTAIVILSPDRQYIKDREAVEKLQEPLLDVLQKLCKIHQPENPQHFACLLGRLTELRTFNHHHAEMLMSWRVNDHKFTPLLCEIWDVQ
Outline: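 Antagonist mode: titrated compounds tested against chenodeoxycholic acid stimulation (normalized to 50 uM CDCA and DMSO) in GeneBLAzer HEK293T cells for 16 h. Beta-lactamase read by CCF4 fluorescence; IC50 from Hill fits.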

[17] = target: Glucocorticoid receptor (Homo sapiens) (UniProt P04150); experiment: qHTS assay for small molecule agonists of glucocorticoid receptor signaling (AID 588532; active = well fitted curve in the direction sought with a large enough effect in the signal ratio, with a control signal flat; the % refers to the signal ratio;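 note: 100% = dexamethasone at 0.1 µM and 0% = DMSO only wells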); details: HeLa MMTV-bla, beta-lactamase ratio, agonist, 18 h; stronger effect = higher value; percent of dexamethasone control, DMSO zero
Glucocorticoid receptor (Homo sapiens), sequence (P04150 whole entry, looked up): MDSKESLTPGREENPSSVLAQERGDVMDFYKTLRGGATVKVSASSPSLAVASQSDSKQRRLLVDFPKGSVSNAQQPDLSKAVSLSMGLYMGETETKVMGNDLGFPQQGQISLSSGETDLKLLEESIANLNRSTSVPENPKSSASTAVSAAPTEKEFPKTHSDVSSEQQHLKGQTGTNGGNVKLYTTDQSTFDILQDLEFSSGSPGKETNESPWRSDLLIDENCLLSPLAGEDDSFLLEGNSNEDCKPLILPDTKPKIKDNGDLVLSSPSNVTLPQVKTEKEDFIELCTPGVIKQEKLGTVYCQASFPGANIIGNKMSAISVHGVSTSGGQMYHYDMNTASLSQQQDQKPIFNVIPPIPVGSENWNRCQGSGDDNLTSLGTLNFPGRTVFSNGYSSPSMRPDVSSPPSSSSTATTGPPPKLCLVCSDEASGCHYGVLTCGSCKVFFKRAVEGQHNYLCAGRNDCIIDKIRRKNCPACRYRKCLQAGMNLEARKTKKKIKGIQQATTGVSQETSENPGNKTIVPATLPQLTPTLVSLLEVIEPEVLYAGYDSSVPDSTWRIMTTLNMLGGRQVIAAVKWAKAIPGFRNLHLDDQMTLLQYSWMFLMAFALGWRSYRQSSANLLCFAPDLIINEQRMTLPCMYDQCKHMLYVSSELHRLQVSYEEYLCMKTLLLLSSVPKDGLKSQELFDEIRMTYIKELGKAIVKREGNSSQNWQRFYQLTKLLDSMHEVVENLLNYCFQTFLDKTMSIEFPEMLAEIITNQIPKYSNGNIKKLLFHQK
Outline: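 Cells were plated and rested 3-5 h at 37 C, compounds were added in titration and incubated 18 h, then CCF4 substrate was loaded for 2 h at RT before reading blue/green fluorescence. EC50 came from Hill-equation fitting.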

[18] = target: Glucocorticoid receptor (Homo sapiens) (UniProt P04150); experiment: qHTS assay for small molecule antagonists of glucocorticoid receptor signaling (AID 588533; active = well fitted inhibition curve with a large enough effect in the signal ratio, with a control signal flat, not every such curve was filed as active; the % refers to the signal ratio; note: % is set by controls: 0 for no effect and ±100 for the full control effect); details: HeLa MMTV-bla, GRE beta-lactamase ratio, antagonist mode, 18 h; series mostly up to 76.8 µM
Outline: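 Antagonist-mode qHTS: compound titrations added to GRE-bla HeLa cells, then dexamethasone 2 nM final; 18 h, 37 C. CCF4 FRET fluorescence normalized to dexamethasone and DMSO; IC50 from Hill fit.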

C[C@](N)(Cc1ccc(O)c(O)c1)C(=O)O
inactive: outcome [2] | outcome [3] | Potency [4] | outcome [5] | outcome [6] | outcome [8] | outcome [9] | max response [11] -26.4% | activity change % (negative = inhibition) [12] 1.38% | Potency [13] | Potency [14] | Potency [15]
-16.7%: max response [10]
-1.09%: max response [7]
-4.18%: max response [1]

COc1ccc2[nH]cc(CCNC(C)=O)c2c1
inactive: Potency [16] | activation [17] -4.76% and 1.7% and -3.63% | Potency [18] | outcome [2] | outcome [3] | Potency [4] | outcome [5] | outcome [6] | outcome [8] | outcome [9] | max response [11] 0.955% and -6.07% and -2.21% | activity change % (negative = inhibition) [12] -14% and 1.14% and 10.4% | Potency [13] | Potency [14] | Potency [15]
4.26% and -2.38% and 20.7%: max response [7]
14.8% and 21.6% and 4.95%: max response [1]
15.5% and 6.29% and -2.26%: max response [10]

Nc1c2c(nc3ccccc13)CCCC2
12.8%: max response [10]
inactive: outcome [3] | outcome [9] | max response [11] -6.99% | activity change % (negative = inhibition) [12] -14.9% | Potency [14] | Potency [15]

O=C(Nc1ccc([N+](=O)[O-])cc1Cl)c1cc(Cl)ccc1O
3.51%: max response [10]
active: Potency [11] 2.51 µM | Potency [14] 0.114 µM
inactive: activation [17] -5.17% | outcome [9] | Potency [13]

CC(C)Cc1ccc(C(C)C(=O)O)cc1 (centres undefined)
27.4%: max response [7]
4.68%: max response [10]
inactive: activation [17] -8.45% | Potency [18] | outcome [2] | outcome [3] | Potency [4] | outcome [8] | outcome [9] | max response [11] -17.6% | activity change % (negative = inhibition) [12] -8.69% | Potency [14] | Potency [15]
43%: max response [1]

CC#C[C@]1(O)CC[C@H]2[C@@H]3CCC4=CC(=O)CCC4=C3[C@@H](c3ccc(N(C)C)cc3)C[C@@]21C
inactive: activation [17] -13.5% | outcome [9] | Potency [14] | Potency [15]

CC(C)NCC(O)c1ccc(O)c(O)c1 (centres undefined)
inactive: activation [17] -1.74% | Potency [18] | outcome [2] | outcome [3] | Potency [4] | outcome [5] | outcome [6] | outcome [8] | outcome [9] | max response [11] -2.1% and -5.01% | activity change % (negative = inhibition) [12] -0.838% and 16% | Potency [13] | Potency [14] | Potency [15]
-15.7% and 0.88%: max response [10]
-7.52% and -0.93%: max response [7]
4.84% and 9.19%: max response [1]

Cc1ccc(-c2cc(C(F)(F)F)nn2-c2ccc(S(N)(=O)=O)cc2)cc1
inactive: activity change % (negative = inhibition) [12] 17.3% | Potency [14] | Potency [15]
